{"source": "PubChem BioAssay AID1159580", "about": "(chemical genetic matrix, 2015)", "assay": "chemical genetic growth profiling, strain panel (AID 1159580);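 note: tested at 20 µM; growth read once vehicle control cultures reached saturation at 30 °C; 1 = growth at the plate median or of vehicle wells; lower values mean less growth of the strain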", "conditions": "S. cerevisiae deletion strains, growth OD", "note": "“And” between values parts separate entries of the source, which are not always exact repeats. Equal entries are not always repeated. Hit rate of the full screen: of about 5,500 compounds, about 2,000 (36%) were called active. Roughly 18% stayed inconclusive and do not appear here. Cut-off read from the data, not from the text of the source: active = normalized growth mostly below about 0.91 (no sharp cut-off); inconclusive = no clear call, values can overlap the other calls; inactive = mostly above about 0.92. The list shows a part of the results."}
{"smiles": "COc1ccc2c(c1)OC/C(=C\\c1ccc(OC)c(O)c1)C2=O", "values": [{"measurement": "normalized growth", "setting": "locus YAL013W, strain DEP1, stronger effect = lower value", "value": "0.72 (active)"}, {"measurement": "normalized growth", "setting": "locus YAL021C, strain ccr4, stronger effect = lower value", "value": "0.985 (inactive)"}, {"measurement": "normalized growth", "setting": "locus YAL026C, strain drs2, stronger effect = lower value", "value": "0.865 (active)"}, {"measurement": "normalized growth", "setting": "locus YAL030W, strain snc1, stronger effect = lower value", "value": "0.935 (inactive)"}, {"measurement": "normalized growth", "setting": "locus YBL061C, strain skt5, stronger effect = lower value", "value": "0.905 (active)"}, {"measurement": "normalized growth", "setting": "locus YBR009C, strain hhf1, stronger effect = lower value", "value": "0.781 (active)"}, {"measurement": "normalized growth", "setting": "locus YBR021W, strain FUR4, stronger effect = lower value", "value": "0.796 (active)"}, {"measurement": "normalized growth", "setting": "locus YBR023C, strain chs3, stronger effect = lower value", "value": "0.88 (active)"}, {"measurement": "normalized growth", "setting": "locus YBR171W, strain sec66, stronger effect = lower value", "value": "0.919 (inactive)"}, {"measurement": "normalized growth", "setting": "locus YBR229C, strain ROT2, stronger effect = lower value", "value": "0.967 (inactive)"}, {"measurement": "normalized growth", "setting": "locus YBR231C, strain swc5, stronger effect = lower value", "value": "0.8 (active)"}, {"measurement": "normalized growth", "setting": "locus YBR279W, strain paf1, stronger effect = lower value", "value": "0.912 (active)"}, {"measurement": "normalized growth", "setting": "locus YCL011C, strain gbp2, stronger effect = lower value", "value": "0.857 (active)"}, {"measurement": "normalized growth", "setting": "locus YCL016C, strain dcc1, stronger effect = lower value", "value": "0.881 (active)"}, {"measurement": "normalized growth", "setting": "locus YCL029C, strain bik1, stronger effect = lower value", "value": "0.772 (active)"}, {"measurement": "normalized growth", "setting": "locus YCL069W, strain vba3, stronger effect = lower value", "value": "0.878 (active)"}, {"measurement": "normalized growth", "setting": "locus YCR088W, strain abp1, stronger effect = lower value", "value": "0.954 (inactive)"}, {"measurement": "normalized growth", "setting": "locus YDL005C, strain med2, stronger effect = lower value", "value": "0.984 (inactive)"}, {"measurement": "normalized growth", "setting": "locus YDL035C, strain GPR1, stronger effect = lower value", "value": "0.818 (active)"}, {"measurement": "normalized growth", "setting": "locus YDL040C, strain nat1, stronger effect = lower value", "value": "0.953 (inactive)"}, {"measurement": "normalized growth", "setting": "locus YDL074C, strain BRE1, stronger effect = lower value", "value": "0.534 (active)"}, {"measurement": "normalized growth", "setting": "locus YDL101C, strain DUN1, stronger effect = lower value", "value": "0.665 (active)"}, {"measurement": "normalized growth", "setting": "locus YDL185W, strain tfp1, stronger effect = lower value", "value": "0.909 (inactive)"}, {"measurement": "normalized growth", "setting": "locus YDL192W, strain arf1, stronger effect = lower value", "value": "0.748 (active)"}, {"measurement": "normalized growth", "setting": "locus YDR001C, strain nth1, stronger effect = lower value", "value": "0.953 (inactive)"}, {"measurement": "normalized growth", "setting": "locus YDR069C, strain doa4, stronger effect = lower value", "value": "0.97 (inactive)"}, {"measurement": "normalized growth", "setting": "locus YDR101C, strain arx1, stronger effect = lower value", "value": "0.855 (active)"}, {"measurement": "normalized growth", "setting": "locus YDR137W, strain rgp1, stronger effect = lower value", "value": "0.705 (active)"}, {"measurement": "normalized growth", "setting": "locus YDR150W, strain NUM1, stronger effect = lower value", "value": "0.894 (active)"}, {"measurement": "normalized growth", "setting": "locus YDR159W, strain sac3, stronger effect = lower value", "value": "0.8 (active)"}, {"measurement": "normalized growth", "setting": "locus YDR162C, strain NBP2, stronger effect = lower value", "value": "0.475 (active)"}, {"measurement": "normalized growth", "setting": "locus YDR195W, strain ref2", "value": "1.11 (inactive)"}, {"measurement": "normalized growth", "setting": "locus YDR297W, strain sur2, stronger effect = lower value", "value": "0.864 (active)"}, {"measurement": "normalized growth", "setting": "locus YDR318W, strain mcm21, stronger effect = lower value", "value": "0.574 (active)"}, {"measurement": "normalized growth", "setting": "locus YDR334W, strain swr1, stronger effect = lower value", "value": "0.894 (active)"}, {"measurement": "normalized growth", "setting": "locus YDR335W, strain msn5, stronger effect = lower value", "value": "0.943 (inactive)"}, {"measurement": "normalized growth", "setting": "locus YDR388W, stronger effect = lower value", "value": "0.913 (active)"}, {"measurement": "normalized growth", "setting": "locus YDR392W, strain spt3, stronger effect = lower value", "value": "0.206 (active)"}, {"measurement": "normalized growth", "setting": "locus YDR502C, strain sam2, stronger effect = lower value", "value": "0.69 (active)"}, {"measurement": "normalized growth", "setting": "locus YEL003W, strain gim4, stronger effect = lower value", "value": "0.806 (active)"}, {"measurement": "normalized growth", "setting": "locus YEL037C, strain rad23, stronger effect = lower value", "value": "0.954 (inactive)"}, {"measurement": "normalized growth", "setting": "locus YEL061C, strain CIN8 (second series), stronger effect = lower value", "value": "0.935 (inactive)"}, {"measurement": "normalized growth", "setting": "locus YEL061C, strain CIN8, stronger effect = lower value", "value": "0.623 (active)"}, {"measurement": "normalized growth", "setting": "locus YER015W, strain faa2, stronger effect = lower value", "value": "0.874 (active)"}, {"measurement": "normalized growth", "setting": "locus YER016W, strain bim1, stronger effect = lower value", "value": "0.949 (inactive)"}, {"measurement": "normalized growth", "setting": "locus YER110C, stronger effect = lower value", "value": "0.79 (active)"}, {"measurement": "normalized growth", "setting": "locus YER111C, strain swi4, stronger effect = lower value", "value": "0.964 (inactive)"}, {"measurement": "normalized growth", "setting": "locus YER155C, strain BEM2 (second series), stronger effect = lower value", "value": "0.448 (active)"}, {"measurement": "normalized growth", "setting": "locus YER155C, strain BEM2, stronger effect = lower value", "value": "0.301 (active)"}, {"measurement": "normalized growth", "setting": "locus YER167W, strain BCK2, stronger effect = lower value", "value": "0.816 (active)"}, {"measurement": "normalized growth", "setting": "locus YFR010W, strain ubp6, stronger effect = lower value", "value": "0.944 (inactive)"}, {"measurement": "normalized growth", "setting": "locus YGL078C, strain dbp3, stronger effect = lower value", "value": "0.878 (active)"}, {"measurement": "normalized growth", "setting": "locus YGL086W, strain mad1, stronger effect = lower value", "value": "0.517 (active)"}, {"measurement": "normalized growth", "setting": "locus YGL167C, strain pmr1, stronger effect = lower value", "value": "0.947 (inactive)"}, {"measurement": "normalized growth", "setting": "locus YGL173C, strain kem1, stronger effect = lower value", "value": "0.878 (active)"}, {"measurement": "normalized growth", "setting": "locus YGL227W, strain vid30, stronger effect = lower value", "value": "0.813 (active)"}, {"measurement": "normalized growth", "setting": "locus YGL240W, strain doc1, stronger effect = lower value", "value": "0.795 (active)"}, {"measurement": "normalized growth", "setting": "locus YGL248W, strain PDE1, stronger effect = lower value", "value": "0.603 (active)"}, {"measurement": "normalized growth", "setting": "locus YGL253W, strain hxk2, stronger effect = lower value", "value": "0.8 (active)"}, {"measurement": "normalized growth", "setting": "locus YGR078C, strain PAC10, stronger effect = lower value", "value": "0.487 (active)"}, {"measurement": "normalized growth", "setting": "locus YGR135W, strain pre9, stronger effect = lower value", "value": "0.684 (active)"}, {"measurement": "normalized growth", "setting": "locus YGR229C, strain SMI1, stronger effect = lower value", "value": "0.386 (active)"}, {"measurement": "normalized growth", "setting": "locus YGR252W, strain gcn5, stronger effect = lower value", "value": "0.545 (active)"}, {"measurement": "normalized growth", "setting": "locus YHR013C, strain ard1, stronger effect = lower value", "value": "0.783 (active)"}, {"measurement": "normalized growth", "setting": "locus YHR027C, strain rpn1, stronger effect = lower value", "value": "0.909 (active)"}, {"measurement": "normalized growth", "setting": "locus YHR030C, strain SLT2, stronger effect = lower value", "value": "0.399 (active) and 0.978 (inactive)"}, {"measurement": "normalized growth", "setting": "locus YHR079C, strain IRE1 (second series), stronger effect = lower value", "value": "0.831 (active)"}, {"measurement": "normalized growth", "setting": "locus YHR079C, strain IRE1, stronger effect = lower value", "value": "0.968 (inactive)"}, {"measurement": "normalized growth", "setting": "locus YHR094C, strain hxt1, stronger effect = lower value", "value": "0.812 (active)"}, {"measurement": "normalized growth", "setting": "locus YHR129C, strain ARP1, stronger effect = lower value", "value": "0.516 (active)"}, {"measurement": "normalized growth", "setting": "locus YHR142W, strain chs7, stronger effect = lower value", "value": "0.727 (active)"}, {"measurement": "normalized growth", "setting": "locus YHR200W, strain rpn10, stronger effect = lower value", "value": "0.864 (active)"}, {"measurement": "normalized growth", "setting": "locus YIL066C, strain RNR3, stronger effect = lower value", "value": "0.665 (active)"}, {"measurement": "normalized growth", "setting": "locus YIL073C, strain SPO22, stronger effect = lower value", "value": "0.631 (active)"}, {"measurement": "normalized growth", "setting": "locus YIL125W, strain kgd1, stronger effect = lower value", "value": "0.916 (active)"}, {"measurement": "normalized growth", "setting": "locus YIR030C, strain dcg1, stronger effect = lower value", "value": "0.854 (active)"}, {"measurement": "normalized growth", "setting": "locus YJL092W, strain hpr5, stronger effect = lower value", "value": "0.94 (inactive)"}, {"measurement": "normalized growth", "setting": "locus YJL095W, strain BCK1 (second series), stronger effect = lower value", "value": "0.899 (active)"}, {"measurement": "normalized growth", "setting": "locus YJL095W, strain BCK1, stronger effect = lower value", "value": "0.262 (active) and 0.961 (inactive)"}, {"measurement": "normalized growth", "setting": "locus YJL115W, strain asf1, stronger effect = lower value", "value": "0.953 (inactive)"}, {"measurement": "normalized growth", "setting": "locus YJL129C, strain trk1, stronger effect = lower value", "value": "0.776 (active)"}, {"measurement": "normalized growth", "setting": "locus YJL134W, strain LCB3, stronger effect = lower value", "value": "0.949 (inactive)"}, {"measurement": "normalized growth", "setting": "locus YJL154C, strain vps35, stronger effect = lower value", "value": "0.969 (inactive)"}, {"measurement": "normalized growth", "setting": "locus YJL164C, strain tpk1, stronger effect = lower value", "value": "0.876 (active)"}, {"measurement": "normalized growth", "setting": "locus YJL166W, strain qcr8, stronger effect = lower value", "value": "0.654 (active)"}, {"measurement": "normalized growth", "setting": "locus YJL168C, strain set2, stronger effect = lower value", "value": "0.948 (inactive)"}, {"measurement": "normalized growth", "setting": "locus YJL187C, strain SWE1 (second series), stronger effect = lower value", "value": "0.773 (active)"}, {"measurement": "normalized growth", "setting": "locus YJR043C, strain POL32, stronger effect = lower value", "value": "0.731 (active)"}]}
